# Data published in PubChem BioAssay (NCATS).
# Results filed as inconclusive are left out. Where a call stands in place of a potency, no number is given. Activity calls are given as the source filed them. Unless noted, the call rests on the fitted dose curve; in most records, active means well fitted curve in the direction sought with a large enough effect; inconclusive means small, poorly fitted or top-dose-only effect, or another doubt; inactive means no such curve, though single readings can be large or run the other way.
# Assay: qHTS for differential inhibitors of proliferation of Plasmodium falciparum line HB3 (AID 1886);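 further: parasites grown with compound for 72 h before SYBR Green readout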; further: potency means the concentration at half of the fitted maximal effect
# Details: Potency: Plasmodium falciparum HB3 proliferation inhibition; series mostly up to 28.7 µM
row,SMILES,Potency
1,C=CC(N)CCC(=O)O (stereo not drawn),inactive
2,O=C(O)c1cc(=O)c2c(Cl)cc(Cl)cc2[nH]1,inactive
3,c1ccc(-c2ccccn2)nc1,inactive
4,CN1CCC[C@H]1c1cccnc1,inactive
5,O=c1[nH]c2cc([N+](=O)[O-])c([N+](=O)[O-])cc2[nH]c1=O,inactive
6,CO/N=C(\C(=O)N[C@@H]1C(=O)N2C(C(=O)O)=C(COC(C)=O)CS[C@H]12)c1csc(N)n1 (stereo in doubt),inactive
7,Cc1ccc(C(=O)O[C@H](C(=O)O)[C@@H](OC(=O)c2ccc(C)cc2)C(=O)O)cc1 (tested in a mixture with another compound),inactive
8,Brc1c(Br)c(Br)c2n[nH]nc2c1Br,inactive
9,C[N+](C)(CCCCCC[N+](C)(C)CCCN1C(=O)c2cccc3cccc(c23)C1=O)CCCN1C(=O)c2cccc3cccc(c23)C1=O,0.562 µM (active)
10,CC1(C)CCC=[N+]1[O-],inactive
11,NCCCCC(=O)O,inactive
12,S=C(S)OC1CC2CC1C1CCCC21 (stereo not drawn),inactive
13,O=C(O)CC1CCCc2ccccc2C1O (stereo not drawn),inactive
14,O=C(O)CNC(=O)C(CS)Cc1ccccc1 (stereo not drawn),inactive
15,NCCCCCCCCCCN,inactive
16,NCCSSCCN,inactive
17,CN1C2CCC1CC(OC(=O)C(O)c1ccccc1)C2 (stereo not drawn),inactive

row,SMILES,Potency
1,Cn1c(=O)c2[nH]c(-c3ccccc3)nc2n(C)c1=O,inactive
2,CC1CN(S(=O)(=O)c2cccc3cnccc23)CCN1 (stereo not drawn),inactive
3,N=C(N)SCCc1ccc(CCSC(=N)N)cc1,inactive
4,CN[C@H](CC(C)C)C(=O)N[C@H]1C(=O)N[C@@H](CC(N)=O)C(=O)N[C@H]2C(=O)N[C@H]3C(=O)N[C@H](C(=O)N[C@H](C(=O)O)c4cc(O)cc(O)c4-c4cc3ccc4O)[C@H](O)c3ccc(c(Cl)c3)Oc3cc2cc(c3O[C@@H]2O[C@H](CO)[C@@H](O)[C@H](O)[C@H]2O[C@H]2C[C@](C)(N)[C@H](O)[C@H](C)O2)Oc2ccc(cc2Cl)[C@H]1O,inactive
5,O=C(O)[C@@H]1C[C@@H](C(=O)O)N1,inactive
6,CCCCCCCCCCCCCCCC(=O)NCC(COP(=O)([O-])OCC[N+](C)(C)C)OCC (stereo not drawn),inactive
7,C=C/C(C)=C/[C@@]1(C)SC(=O)C(C)=C1O,inactive
8,CC(=O)N[C@H](C(=O)O)C(C)(C)SN=O,inactive
9,NC(=O)C(=O)O,inactive
10,O=C(O)c1cc(=O)c2ccccc2[nH]1,inactive
11,COc1cc(C(O)CO)ccc1OS(=O)(=O)O (stereo not drawn),inactive
12,CN(C)c1nc(N)c(C(=O)N=C(N)N)nc1Cl,12.6 µM (active)
13,C[C@@H](CN1CCC(Cc2ccccc2)CC1)[C@@H](O)c1ccc(O)cc1,inactive
14,OCC1O[C@H](O)C(Cl)C(O)C1O (stereo partly drawn),inactive
15,CC(=O)SCC[N+](C)(C)C,inactive
16,CC(C)(C)NCC(O)COc1nsnc1N1CCOCC1 (stereo not drawn),inactive
17,O=C1O/C(=C/Br)CCC1c1cccc2ccccc12 (stereo not drawn),inactive

# Assay: qHTS Assay for Modulators of Human Peripheral Myelin Protein 22 (PMP22) Expression/Activity (AID 1967; active means well fitted curve in the direction sought with a large enough effect in the signal ratio; the % refers to the signal ratio)
# Details: Cell-based PMP22 reporter, dual-color luciferase ratio, 0% = compound-free control cells, mouse Pmp22 promoter in mouse Schwann cells; series mostly up to 115 µM
# In short: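 MSC80 mouse Schwann cells stably carrying Pmp22 promoter–green click beetle luciferase plus EF-alpha–red luciferase control were dosed for 24h at 37 °C. Dual-colour luminescence was filter-overlap corrected; %Activity came from green/red ratio versus untreated cells.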
row,SMILES,outcome
1,C=CC(N)CCC(=O)O (stereo not drawn),inactive
2,O=C(O)c1cc(=O)c2c(Cl)cc(Cl)cc2[nH]1,inactive
3,c1ccc(-c2ccccn2)nc1,inactive
4,CN1CCC[C@H]1c1cccnc1,inactive
5,O=c1[nH]c2cc([N+](=O)[O-])c([N+](=O)[O-])cc2[nH]c1=O,inactive
6,CO/N=C(\C(=O)N[C@@H]1C(=O)N2C(C(=O)O)=C(COC(C)=O)CS[C@H]12)c1csc(N)n1 (stereo in doubt),inactive
7,Cc1ccc(C(=O)O[C@H](C(=O)O)[C@@H](OC(=O)c2ccc(C)cc2)C(=O)O)cc1 (tested in a mixture with another compound),inactive
8,Brc1c(Br)c(Br)c2n[nH]nc2c1Br,inactive
9,C[N+](C)(CCCCCC[N+](C)(C)CCCN1C(=O)c2cccc3cccc(c23)C1=O)CCCN1C(=O)c2cccc3cccc(c23)C1=O,inactive
10,CC1(C)CCC=[N+]1[O-],inactive
11,NCCCCC(=O)O,inactive
12,S=C(S)OC1CC2CC1C1CCCC21 (stereo not drawn),inactive
13,O=C(O)CC1CCCc2ccccc2C1O (stereo not drawn),inactive
14,O=C(O)CNC(=O)C(CS)Cc1ccccc1 (stereo not drawn),inactive
15,NCCCCCCCCCCN,inactive
16,NCCSSCCN,inactive
17,CN1C2CCC1CC(OC(=O)C(O)c1ccccc1)C2 (stereo not drawn),inactive

row,SMILES,outcome
1,Cn1c(=O)c2[nH]c(-c3ccccc3)nc2n(C)c1=O,inactive
2,CC1CN(S(=O)(=O)c2cccc3cnccc23)CCN1 (stereo not drawn),inactive
3,N=C(N)SCCc1ccc(CCSC(=N)N)cc1,inactive
4,CN[C@H](CC(C)C)C(=O)N[C@H]1C(=O)N[C@@H](CC(N)=O)C(=O)N[C@H]2C(=O)N[C@H]3C(=O)N[C@H](C(=O)N[C@H](C(=O)O)c4cc(O)cc(O)c4-c4cc3ccc4O)[C@H](O)c3ccc(c(Cl)c3)Oc3cc2cc(c3O[C@@H]2O[C@H](CO)[C@@H](O)[C@H](O)[C@H]2O[C@H]2C[C@](C)(N)[C@H](O)[C@H](C)O2)Oc2ccc(cc2Cl)[C@H]1O,inactive
5,O=C(O)[C@@H]1C[C@@H](C(=O)O)N1,inactive
6,CCCCCCCCCCCCCCCC(=O)NCC(COP(=O)([O-])OCC[N+](C)(C)C)OCC (stereo not drawn),inactive
7,C=C/C(C)=C/[C@@]1(C)SC(=O)C(C)=C1O,inactive
8,CC(=O)N[C@H](C(=O)O)C(C)(C)SN=O,inactive
9,NC(=O)C(=O)O,inactive
10,O=C(O)c1cc(=O)c2ccccc2[nH]1,inactive
11,COc1cc(C(O)CO)ccc1OS(=O)(=O)O (stereo not drawn),inactive
12,CN(C)c1nc(N)c(C(=O)N=C(N)N)nc1Cl,inactive
13,C[C@@H](CN1CCC(Cc2ccccc2)CC1)[C@@H](O)c1ccc(O)cc1,inactive
14,OCC1O[C@H](O)C(Cl)C(O)C1O (stereo partly drawn),inactive
15,CC(=O)SCC[N+](C)(C)C,inactive
16,CC(C)(C)NCC(O)COc1nsnc1N1CCOCC1 (stereo not drawn),inactive
17,O=C1O/C(=C/Br)CCC1c1cccc2ccccc12 (stereo not drawn),inactive
